# PubChem BioAssay AID1850 (Southern Research Specialized Biocontainment Screening …, 2009)
# About 1,000 (0.32%) of roughly 310,000 compounds were called active. Only a sample is shown. Results with a measured potency or affinity are listed apart. Unmarked numbers belong to inactive results. How the calls were made is not given here.
# Experiment: Inhibition of PhoP regulon, Salmonella typhi GFP reporter cells, confirmation, 4 h (AID 1850);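 further: 0% = induced wells with vehicle and 100% = uninduced wells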
# Conditions: Salmonella Typhi PhoP-promoter GFP reporter, fluorescence, at 50 µM, hits give high values
row,SMILES,inhibition [%]
1,CCCN1C(=O)c2ccccc2NC1c1cc(OC)c(OC)c(OC)c1 (stereo unspecified),4.01
2,CCN1c2ccccc2NC2C1C(C(C)=O)C(=O)N2c1ccc(Cl)cc1 (stereo unspecified),-5.05
3,COc1ccc(-c2[nH]ncc2-c2nc(C)cs2)c(O)c1,-0.79
4,Cc1cccc(OCC(O)Cn2c(=N)n(Cc3ccccc3)c3ccccc32)c1 (stereo unspecified),-11.7
5,N=c1n(Cc2ccccc2)c2ccccc2n1CC(O)COc1ccccc1 (stereo unspecified),-2.26
6,COc1ccc(OCC(O)Cn2c(=N)n(Cc3ccccc3)c3ccccc32)cc1 (stereo unspecified),10.7
7,Cc1ccc(OCC(O)Cn2c(=N)n(Cc3ccccc3)c3ccccc32)cc1 (stereo unspecified),-18.7
8,Cc1ccn2cc(-c3cccc(NS(C)(=O)=O)c3)nc2c1,-0.47
9,CN(C)c1cccc(C(=O)OCC(=O)Nc2ccccc2-c2ccccc2)c1,-5.83
10,Cc1ccc(OCCNC(=O)CCC(=O)N2CCOCC2)cc1,1.97
11,CNCc1c(OCc2ccc(F)cc2)ccc2ccccc12,20.5
12,CNCc1c(OCc2ccccc2)ccc2ccccc12,15.5
13,Cc1cc(C)c2nc(C)cc(Nc3ccc(C(=O)NCCO)cc3)c2c1,1.42
14,COc1ccc2oc(C(=O)OCC(=O)N3CC(C)OC(C)C3)c(C)c2c1 (stereo unspecified),1.14
15,Cc1ccc(NC2=CC(=O)C(=O)c3ccccc32)cc1,5.69
16,O=C1C=C(Nc2ccccc2C(=O)O)c2ccccc2C1=O,8.73
17,CCOC(=O)c1ccc(NC2=CC(=O)C(=O)c3ccccc32)cc1,0.12
18,O=C1C=C(Nc2cccc3cccnc23)c2ccccc2C1=O,1.58
19,CS(=O)(=O)N(CC(=O)N1CCC(C(N)=O)CC1)C1CCCCC1,-1.33
20,CCOC(=O)Cc1csc(NC(=O)c2ccc3ncsc3c2)n1,-6
21,COc1ccc(-n2nc(C(=O)NCC(=O)NCc3ccccc3OC)c3ccccc3c2=O)cc1,8.47
22,c1ccc(N2CCN(c3nc(NCc4ccco4)c4ccccc4n3)CC2)cc1,13.6
23,c1ccc(CN2CCN(c3nc(N4CCOCC4)c4ccccc4n3)CC2)cc1,-3.61
24,OCCN1CCN(c2nc(NCc3ccco3)c3ccccc3n2)CC1,3.47
25,OCCNc1nc(N2CCN(Cc3ccccc3)CC2)nc2ccccc12,1.64
26,O=C(NC(=S)N1CCN(c2ccc([N+](=O)[O-])cc2)CC1)c1ccco1,-9.69

row,SMILES,inhibition [%]
1,CCC1(c2ccccc2)NC(=O)N(CC(=O)Nc2nnc(C3CC3)s2)C1=O (stereo unspecified),-9.36
2,COc1ccc(OC)c2[nH]c(=O)c(CCNS(=O)(=O)c3ccc(C)cc3)cc12,7.93
3,C#CCOCCOCCOCCNc1nc(N2CCN(C(=O)[C@H]([C@@H](C)CC)n3cc([C@@H](N)Cc4ccc(O)cc4)nn3)CC2)nc(N2CCN(C(=O)[C@H](Cc3cc4ccccc4[nH]3)n3cc([C@@H](N)C(C)CC)nn3)CC2)n1 (stereo partly specified),17.7
4,C#CCOCCOCCOCCNc1nc(N2CCN(C(=O)[C@H]([C@@H](C)CC)n3cc([C@@H](N)CC(C)C)nn3)CC2)nc(N2CCN(C(=O)[C@H](Cc3cc4ccccc4[nH]3)n3cc([C@@H](N)Cc4ccc(O)cc4)nn3)CC2)n1,-29.1
5,C#CCOCCOCCOCCNc1nc(N2CCN(C(=O)C(CCC(=O)O)n3cc(C(N)CC(C)C)nn3)CC2)nc(N2CCN(C(=O)C(Cc3cc4ccccc4[nH]3)n3cc(C(N)Cc4ccc(O)cc4)nn3)CC2)n1 (stereo unspecified),-1.42
6,C#CCOCCOCCOCCNc1nc(N2CCN(C(=O)[C@H](CCC(=O)O)n3cc(C(N)Cc4ccc(O)cc4)nn3)CC2)nc(N2CCN(C(=O)[C@H](Cc3cc4ccccc4[nH]3)n3cc(C(N)CC(C)C)nn3)CC2)n1 (stereo partly specified),5.34
7,C#CCOCCOCCOCCNc1nc(N2CCN(C(=O)[C@H](Cc3ccc(O)cc3)n3cc([C@@H](N)C(C)CC)nn3)CC2)nc(N2CCN(C(=O)[C@H](Cc3cc4ccccc4[nH]3)n3cc([C@@H](N)CC(C)C)nn3)CC2)n1 (stereo partly specified),11
8,C#CCOCCOCCOCCNc1nc(N2CCN(C(=O)C(Cc3ccc(O)cc3)n3cc(C(N)CC(C)C)nn3)CC2)nc(N2CCN(C(=O)C(Cc3cc4ccccc4[nH]3)n3cc(C(N)C(C)CC)nn3)CC2)n1 (stereo unspecified),18.1
9,CCc1ccccc1NNC(=O)c1cc(C)on1,-26.6
10,Cc1cc(OCC(=O)N2CCC(C(=O)O)(c3ccccc3)CC2)c2c(C)c(C)c(=O)oc2c1,1.07
11,O=C(Cn1cnc2c(oc3ccccc32)c1=O)N1CCCc2ccccc21,1.66
12,Cc1cc(NC(=O)c2cccc(S(=O)(=O)N3CC(c4ccccc4)CC3=O)c2)no1 (stereo unspecified),-38.2
13,O=C1CC(C(=O)Nc2ccccc2)S/C(=N\NC(=O)c2ccccc2Cl)N1 (stereo unspecified),21.9
14,OC(c1cc(C(F)(F)F)nc2c(Cl)cc(Cl)cc12)C1CCCCN1 (stereo unspecified),0.54
15,O=C(O)c1cc(C(F)(F)F)nc2c(C(F)(F)F)cccc12,-2.04
16,COc1ccc(OC)c(C(O)C2CCCCN2)c1 (stereo unspecified),-3.76
17,OC(c1cc(-c2ccc(C(F)(F)F)cc2)nc(C(F)(F)F)c1)C1CCCCN1 (stereo unspecified),-0.73
18,COc1ccc(C2Cc3ccccc3C(=O)O2)cc1 (stereo unspecified),7.74
19,CSCCC(NC(N)=O)C(=O)NCc1cccc(Cl)c1 (stereo unspecified),3.4
20,CN(C(=O)c1ccco1)c1nc(-c2ccccc2)cs1,-0.59
21,CN(C)C(=O)c1cn(-c2ccccc2)nc1-c1cc2ccccc2oc1=O,-9.39
22,Clc1ccc(/C=C/c2nc3ccccc3[nH]2)c(Cl)c1,7.7
23,CSC1=NC(C)(C)C=C(/C=C/c2ccc(Cl)cc2Cl)N1,4.11
24,CC(c1ccccc1)N1CC(C(=O)NC2CCCC2)CC1=O (stereo unspecified),-13.4
25,CCOC(=O)CC1(NC(=O)C2CCC(=O)N(Cc3ccccc3F)C2)CCCCC1 (stereo unspecified),-14.3
